Pf Dd2 growth: Plasmodium falciparum Dd2 growth inhibition | P. falciparum Dd2 growth, SYBR Green, 72 h | Potency, µM (highest dose often 28.9 µM), without a hit: at the top dose activity, negative = inhibition, hits mostly inhibitors | 120,000 tested, 4.3% active | AID 1347417; active means well fitted inhibition curve with a large enough effect;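 further: plate controls were DMSO vehicle for no effect and reference drug for full effect; nearly all actives have a fitted effect of over 65% in size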
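Readout: SYBR Green fluorescence, 485 nm excitation, 535 nm emission, after ~16 h lysis at 37C. Before that, Dd2-infected red cells (2.5% hematocrit) grew 72 h with compound, 29 uM top final concentration.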
* hit, by the source's call; ! = not confirmed by another sample; [ ] = another dose, or the depositor's remark. The sample as a whole holds a higher share of hits than the screen did. Potency means the concentration at half of the fitted maximal effect.

How did CC(=O)N1CCC2(C1)C(=NC1CCCC1)NC(=O)N2c1cccnc1 (stereo unspecified) do in these assays?
Pf Dd2 growth: 1%[44.1 µM]

Results for COc1ccccc1-c1cnc(Nc2cncnc2)c2c1CCO2 ?
Pf Dd2 growth: inactive

Results for Cn1cnc(S(=O)(=O)N2CCC(Cc3nncn3-c3ccccc3)CC2)c1 ?
Pf Dd2 growth: -2%

How did CNC(=O)[C@@H]1C[C@H](n2cc(CNC(=O)Nc3ccc(F)cc3F)nn2)CN1 do in these assays?
Pf Dd2 growth: -10%

Results for Cc1cc(C)n(Cc2cccc(C(=O)N3CCCC(c4ncc[nH]4)C3)c2)n1 (stereo unspecified) ?
Pf Dd2 growth: 0%

Results for O=C(NCc1ccncc1)c1cn(C2CN(C(=O)Nc3ccccc3)C2)nn1 ?
Pf Dd2 growth: 18%

Results for COC(=O)N1CCn2c(nn(-c3ccc(C)cc3)c2=O)C1 ?
Pf Dd2 growth: -11%[44.1 µM]

How did O=C(C1CC(=O)N(c2n[nH]c3ccccc23)C1)N1CCN(CCc2ccccn2)CC1 (stereo unspecified) do in these assays?
Pf Dd2 growth: -25%

Results for O=C(O)c1ccc(CN2Cc3[nH]cnc3C[C@H]2c2nc(-c3ccc(F)cc3)no2)cc1 ?
Pf Dd2 growth: -23%[44.1 µM]

Results for Cc1ccccc1Cn1c(SCc2ccc(C(=O)NC3CCCC3)cc2)nc2ccncc21 ?
Pf Dd2 growth: -10%

Results for O=C(NCc1ccco1)C1CC(c2ccccc2)CN(C(=O)c2ccc(F)cc2)C1 (stereo unspecified) ?
Pf Dd2 growth: -7%

What do the screens show for `O=C(NCc1ccccc1)c1ccc2oc(=O)n(Cc3ccccc3)c2c1`?
Pf Dd2 growth: 0%

What do the screens show for `Cc1ccccc1C(=O)NCC(c1ccc(N(C)C)cc1)N1CCCC1` (stereo unspecified)?
Pf Dd2 growth: -19%

How did CS(=O)(=O)N1CCCN(Cc2ccccn2)CCNC(=O)CC1c1ccccc1 (stereo unspecified) do in these assays?
Pf Dd2 growth: -5%

Results for COc1ccccc1-c1nc(C(=O)NCc2cccnc2)n2ccncc12 ?
Pf Dd2 growth: 10µM*!

How did COc1ccc(NC(=O)O[C@@H]2CO[C@H]3[C@@H]2OC[C@@H]3Nc2nccc(-c3cccc(F)c3)n2)cc1 do in these assays?
Pf Dd2 growth: 2%

What do the screens show for `Cc1ccc(NC(=O)N2CC(c3nnc(-c4ccncc4)o3)C3(CCOCC3)C2)cc1` (stereo unspecified)?
Pf Dd2 growth: -1%

What do the screens show for `O=C(Nc1ccccc1F)N1CC2CCC(C1)N2Cc1ccc(-c2ccsc2)cc1`?
Pf Dd2 growth: -4%

How did Cc1ccc(CN(C(=O)c2ccco2)c2ccc(CC(=O)NCc3ccccc3)cc2)cc1 do in these assays?
Pf Dd2 growth: inactive

Results for COc1ccc2[nH]cc(CCNC(=O)Nc3c(C)cccc3C)c2c1 ?
Pf Dd2 growth: inactive

Results for Cc1ccccc1NC(=O)c1c(C)oc2ccc(O)c(CN(C)Cc3ccccc3)c12 ?
Pf Dd2 growth: 1.1µM*

Results for Cc1cccc2cc(C(=O)N3CCCC(Nc4ccc(F)cc4)C3)oc12 (stereo unspecified) ?
Pf Dd2 growth: -12%

How did COc1ccc(Cl)cc1NC(=O)c1cc2ccc3ccc(C)[nH]c3c2n1 do in these assays?
Pf Dd2 growth: 11µM*

How did Cc1cnc(CC2CCCN(C(=O)CCc3c[nH]c4ccccc34)C2)n1C(C)C (stereo unspecified) do in these assays?
Pf Dd2 growth: 4.5µM*

How did NC(=O)C1CCN(C(=O)C[C@@H]2CCNC[C@@H]2Cc2cc(COc3ccccc3)on2)CC1 do in these assays?
Pf Dd2 growth: 12%

Results for CCC1=C(C(=O)OC)C(c2cccc(C)c2)N2C(CC(=O)N3CCOCC3)=CSC2=N1 (stereo unspecified) ?
Pf Dd2 growth: -29%

What do the screens show for `O=C(NC1C[C@H]2CC[C@@H](C1)N2C(=O)c1ccc(C(F)(F)F)cc1)c1ccncc1` (stereo partly specified)?
Pf Dd2 growth: -21%

What do the screens show for `Cc1noc(C)c1S(=O)(=O)N1CCCCCCNC(=O)CC1`?
Pf Dd2 growth: 4%

What do the screens show for `COc1ccccc1-c1nnc([C@H]2CCN(C3CCOCC3)C2)o1`?
Pf Dd2 growth: inactive

What do the screens show for `COC1CCCN(Cc2cn(-c3ccc(F)cc3)nc2-c2ccccc2Cl)C1` (stereo unspecified)?
Pf Dd2 growth: 13µM*

What do the screens show for `CNS(=O)(=O)c1cccc(C(=O)N2CCCC2c2ccco2)c1` (stereo unspecified)?
Pf Dd2 growth: -7%

How did CC(c1cccs1)N(C)Cc1cccc2ccccc12 (stereo unspecified) do in these assays?
Pf Dd2 growth: 13µM*

Results for O=C(CC1CCCC1)Nc1ccc2ncnc(N3CCCCC3)c2c1 ?
Pf Dd2 growth: -3%

What do the screens show for `O=C(CCC1CCCC1)NCCc1noc(C2CC2)n1`?
Pf Dd2 growth: 12%

Results for Cc1cccc(NC(=O)Cn2ccn3nc(-c4ccc(F)cc4)c(CO)c3c2=O)c1C ?
Pf Dd2 growth: -8%

What do the screens show for `O=C(C1CCCC1)N1CC2(CCN(Cc3c[nH]c4ccccc34)CC2)Cc2ccccc21`?
Pf Dd2 growth: 4.5µM*

What do the screens show for `Cc1cc(Cl)ccc1-n1nc(C)c([C@@H]2C=C[C@@H](NC(=O)c3ccc(N(C)C)cc3)C2)c1C`?
Pf Dd2 growth: 10µM*

How did COCC(=O)N[C@H]1C[C@@H](Cc2cc(CN(C)Cc3ccccc3)on2)C1(C)C do in these assays?
Pf Dd2 growth: 8.9µM*

How did Cc1ccc(Cn2c(=O)n(CC3CCC(C(=O)N4CCC(C)CC4)CC3)c(=O)c3sccc32)cc1 (stereo unspecified) do in these assays?
Pf Dd2 growth: -24%

How did O=C(Cc1c[nH]c2ccccc12)N1CCC(Cc2nc(-c3ccccc3)n[nH]2)CC1 do in these assays?
Pf Dd2 growth: -5%

How did CC(=O)N1CCN(c2nc3ncccc3o2)CC1 do in these assays?
Pf Dd2 growth: -6%[44.1 µM]

Results for COc1ccc(OC)c2nc(-c3cccc(Cl)c3)c(CN3CC(O)C3)cc12 ?
Pf Dd2 growth: -9%

How did O=C(Cc1ccc(F)cc1)N1CCc2nc(-c3ccc(Cl)cc3)nc(-c3ccccc3)c2C1 do in these assays?
Pf Dd2 growth: inactive

Results for CCC(CC)C(=O)N1CC[C@@H](CC(=O)O)[C@@H](CC2=NCCc3ccc(C)cc32)C1 ?
Pf Dd2 growth: -14%[44.1 µM]

Results for c1ccc(Oc2ccccc2-c2cc3c(cn2)CN(Cc2ccncc2)CCN3)cc1 ?
Pf Dd2 growth: 8.9µM*

What do the screens show for `O=C(c1ccc(-c2ncc3cnc(C4=CCOCC4)cn23)cc1)N1CCc2ccccc2C1`?
Pf Dd2 growth: inactive

What do the screens show for `Cn1nc(C2CCN(c3cncc(C(N)=O)n3)CC2)n(-c2ccccc2)c1=O`?
Pf Dd2 growth: inactive

What do the screens show for `COc1cccc(CC(=O)Nc2ccc3c(c2)CN(Cc2ccccc2Cl)C(=O)C(C)O3)c1` (stereo unspecified)?
Pf Dd2 growth: -3%

How did COc1cccc(CN2C(=O)OC3(CCN(Cc4ccncc4)CC3)C2(C)c2cccnc2)c1 (stereo unspecified) do in these assays?
Pf Dd2 growth: -9%

High-throughput results deposited in PubChem by National Center for Advancing Translational Sciences (NCATS).
